Screening data as filed in PubChem BioAssay.
Compounds with a hit are over-represented: about 19% of the library has one in this group of screens.
HT1080-NT tox – kills 2HG-producing HT-1080-NT fibrosarcoma cells; HT-1080-NT fibrosarcoma viability, CellTiter-Glo ATP luminescence, 48 h; Potency, µM (series often up to 46.1 µM), hits mostly cytotoxic; actives 1.6% (n = 360,000);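 further: NT is the 2HG producing partner of a matched IDH1 knockdown line; nearly all actives have a fitted effect of over 55% in size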
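A 48-hour cytotoxicity screen used HT-1080-NT cells plated 2 hours before compound delivery. ATP-based CellTiter-Glo luminescence measured viability, normalized to DMSO and no-cell controls.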
IL-1B inflam inh – blocks inflammasome-driven IL-1 beta release. actives 4.7% (n = 360,000). THP-1 LPS/ATP IL-1B secretion, AlphaLISA, 16 h; hits give low values. activity change, % at 57.5 µM; in the data active means activity change below about -50%; inconclusive means mostly about -30% to -49%
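THP-1 cells pretreated 1 hr with compounds (up to 57.5 uM final), then stimulated with LPS (250 ng/mL final) plus ATP (1.25 mM final); secreted IL-1B measured by AlphaLISA after 16 hr, decreased signal indicating inhibition.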
HT1080 IDH1KD tx – toxicity to HT-1080 IDH1 knockdown cells (counter line); Potency, µM (top dose mostly 46.1 µM), most hits filed as cytotoxic; AID 686971; HT-1080 IDH1 knockdown viability, ATP luminescence, 48 h; actives 2% (n = 360,000)
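HT-1080-IDH1KD cells (IDH1 knocked down), 750/well in RPMI with 5% FBS, treated with compound 48 h at 37 degrees C. Viability by CellTiter-Glo luminescence, normalised to DMSO and no-cell wells; concentration-response curves classed.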
DT40 TDP1 CPT – DT40-hTDP1 cell growth loss with CPT | Potency, µM (top dose mostly 46.2 µM), actives largely listed as inhibitors | chicken DT40 Tdp1-/-;hTDP1 cells + 20 nM CPT, ATP luminescence, 48 h | AID 686979 | actives 12% (n = 420,000); further: nearly all actives have a fitted effect of over 55% in size
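Cell growth measured by CellTiter-Glo luminescence after a minimum 48 h, 37 C compound exposure with 20 nM CPT in Tdp1-knockout DT40 cells stably expressing hTDP1, seeded 400/well; qHTS titration format.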
TDP1 cell noCPT – qHTS for Inhibitors of human tyrosyl-DNA phosphodiesterase 1 (TDP1): qHTS in cells in absence of CPT; DT40 Tdp1-/- hTDP1 cells, no CPT, ATP luminescence, 48 h; Potency, µM (doses to about 46.2 µM), usual class: inhibitors; actives 15% (n = 420,000); further: nearly all actives have a fitted effect of over 55% in size
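Compound effects on proliferation are scored in DT40 Tdp1-/-;hTDP1 cells in the absence of CPT. ATP levels (CellTiter-Glo luminescence) are recorded after a ≥48 hr, 37 °C incubation.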
Each line names hits and unclear results; the compound was inactive in the other large screens. Unless noted, the call rests on the fitted dose curve; in most records, active means well fitted curve in the direction sought with a large enough effect; inconclusive means small, poorly fitted or top-dose-only effect, or another doubt; inactive means no such curve, though single readings can be large; an effect the other way counts as inactive or inconclusive.

COc1ccc(C2Nc3ccccc3C(=O)N2Cc2ccco2)cc1 (stereo not drawn)	DT40 TDP1 CPT inconclusive, TDP1 cell noCPT 13µM (no result: HT1080-NT tox, IL-1B inflam inh, HT1080 IDH1KD tx)
Cc1ccc([N+](=O)[O-])cc1Nc1nc(N2CCOCC2)nc(N2CCOCC2)n1	none
COc1ccc2[nH]cc(CCNc3ncnc4ccc(-c5cccnc5)cc34)c2c1	DT40 TDP1 CPT 14.6µM, TDP1 cell noCPT 23.1µM (no result: HT1080-NT tox, IL-1B inflam inh, HT1080 IDH1KD tx)
CC(=O)c1ccc(NC(=O)CCCSc2nc(-c3ccco3)cc(C(F)(F)F)n2)cc1	DT40 TDP1 CPT 23µM, TDP1 cell noCPT 16µM (no result: HT1080-NT tox, IL-1B inflam inh, HT1080 IDH1KD tx)
CC(=O)Nc1ccc(S(=O)(=O)NC(C(=O)O)C2=CCC=CC2)cc1 (stereo not drawn)	none
O=C(CCCCn1ccc(=O)[nH]c1=O)Nc1ccc(C(=O)O)c(O)c1	none
CC(C)C[C@H](NC(=O)c1[nH]cnc1C(=O)Nc1ccccc1)C(=O)OC(C)(C)C	HT1080-NT tox inconclusive, HT1080 IDH1KD tx inconclusive, DT40 TDP1 CPT 25.9µM, TDP1 cell noCPT inconclusive
CS(=O)(=O)N1CCN(c2ccccc2NC(=O)c2ccc([N+](=O)[O-])o2)CC1	IL-1B inflam inh inconclusive, DT40 TDP1 CPT 3.7µM, TDP1 cell noCPT 8.2µM
Cc1nnc(SCc2ccccc2Cl)c2cc3occc3n12	DT40 TDP1 CPT inconclusive, TDP1 cell noCPT 16µM (no result: HT1080-NT tox, IL-1B inflam inh, HT1080 IDH1KD tx)
COc1cc(NC(=O)Cn2cnc3sc(C)c(S(=O)(=O)N4CCC(C)CC4)c3c2=O)cc(OC)c1OC	none (no result: HT1080-NT tox, IL-1B inflam inh, HT1080 IDH1KD tx)
Fc1ccc(CCNC(=S)Nc2ccc(F)c(Cl)c2)cc1	HT1080-NT tox inconclusive, IL-1B inflam inh -83, HT1080 IDH1KD tx inconclusive, DT40 TDP1 CPT 18µM, TDP1 cell noCPT inconclusive
O=C(c1ccc(Cl)cc1)c1c[nH]c(C(=O)NNc2ccccc2)c1	HT1080-NT tox inconclusive, HT1080 IDH1KD tx 5.2µM
Cc1cc(=O)oc2cc(NC(=O)COc3cccc(C(F)(F)F)c3)ccc12	DT40 TDP1 CPT inconclusive, TDP1 cell noCPT inconclusive
COc1cccc(/C=N/NC(=S)Nc2cccc(S(=O)(=O)N(C)C)c2)c1	DT40 TDP1 CPT 4.11µM, TDP1 cell noCPT 8.2µM
C[n+]1cccc2c(Br)ccc([O-])c21	none
CCOc1ccccc1C(=O)Nc1nnc(Cc2ccc(OC)c(OC)c2)s1	TDP1 cell noCPT inconclusive
O=C(Nc1ccccc1)N1CCC(C(=O)N2CCN(c3ccccc3F)CC2)CC1	none
Nc1[nH]c(C(=O)c2ccccc2)c(-c2ccc([N+](=O)[O-])cc2)c1C(=O)NCCc1c[nH]c2ccccc12	HT1080-NT tox inconclusive, HT1080 IDH1KD tx inconclusive, DT40 TDP1 CPT 23µM, TDP1 cell noCPT 15µM
Cc1nc(Cl)sc1C(=O)Nc1ccc(F)cc1	none
CCCC(=O)c1cc(O)c(O)cc1O	DT40 TDP1 CPT inconclusive, TDP1 cell noCPT 17.2µM (no result: HT1080-NT tox, IL-1B inflam inh, HT1080 IDH1KD tx)
O=C(CN1CCN(Cc2ccc(Cl)cc2)CC1)N1CCc2ccccc21	IL-1B inflam inh inconclusive, DT40 TDP1 CPT inconclusive, TDP1 cell noCPT inconclusive
O=C(CCNC(=O)c1ccc([N+](=O)[O-])cc1)NC1CCCc2ccccc21 (stereo not drawn)	none
O=C(/C=C/c1ccc(O)c([N+](=O)[O-])c1)c1ccc2ccccc2c1	HT1080 IDH1KD tx inconclusive, DT40 TDP1 CPT 18µM, TDP1 cell noCPT 23µM
O=C(CN1CCCC1)Nc1nc(-c2ccc(Cl)cc2)cs1	DT40 TDP1 CPT 26µM, TDP1 cell noCPT 16µM
CC(C)(C)c1ccc(C(=O)C2CCCN(C(=O)C3CCOCC3)C2)cc1 (stereo not drawn)	DT40 TDP1 CPT inconclusive, TDP1 cell noCPT 16µM
Cc1nn(C)c(Cl)c1CN1CCOc2ccc(CN3CCC(Oc4cccnc4)CC3)cc2C1	DT40 TDP1 CPT 10.3µM, TDP1 cell noCPT 8.2µM (no result: HT1080-NT tox, IL-1B inflam inh, HT1080 IDH1KD tx)
COc1ccc(CN2CCCN(CC(=O)Nc3cc(C)ccc3C)S2(=O)=O)cc1	DT40 TDP1 CPT 21µM, TDP1 cell noCPT 21µM (no result: HT1080-NT tox, IL-1B inflam inh, HT1080 IDH1KD tx)
CN(C)/C=C1/OC(=O)C(C#N)=C1c1ccc(Cl)cc1	none
COc1cccc(/C=C2\SC(=O)N(CCC(=O)N3CCC(C(=O)O)CC3)C2=O)c1	none
Nc1nc(NC(=O)c2cccc(S(=O)(=O)N3CCCCCC3)c2)nc(-c2ccccc2)n1	HT1080-NT tox inconclusive, HT1080 IDH1KD tx inconclusive, DT40 TDP1 CPT inconclusive, TDP1 cell noCPT inconclusive
COc1ccccc1NC(=O)Cc1csc(NC(=O)c2ccccc2)n1	DT40 TDP1 CPT inconclusive, TDP1 cell noCPT inconclusive
